The values that follow come from PubChem BioAssay (NCI).

Compounds without any hit were thinned out: in the full panel of roughly 83,000, 20% have a hit.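 96-well plates, one dose, 48 hours. Percent growth reported; active if below 10.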 A number with no mark means an inactive call. The source made the active and inactive calls.

Among the test systems are NCI-H23 lung; NCI-H226 lung; NCI-H322M lung; HOP-62 NSCLC; NCI-H460 lung; NCI-H522 lung; A549/ATCC NSCLC; 786-0 renal; COLO 205 colon; DU-145 prostate; K-562 leukemia; MALME-3M melanoma; MDA-MB-231 breast; RXF 393 renal; SF-268 CNS; SF-295 CNS; SF-539 CNS; UACC-257 melanoma; M14 melanoma.
Common to all, as to assay: NCI-60 one-dose screen, 48 h (100 = growth as untreated, 0 = no growth, -100 = all killed)
What all share (details): 10 µM unless noted

With `COc1c(F)ccc(C(=O)Nc2ccc3nc(NC(=O)C4CCCN(S(=O)(=O)c5ccc(Cl)cc5)C4)sc3c2)c1F` (configuration not stated), the growth in the experiment on NCI-H23 lung was 85.7%; with NCI-H226 lung, 76%; in the experiment on NCI-H322M lung, 86.6%; in the experiment on HOP-62 NSCLC, 102%; with NCI-H460 lung, 81.3%; with NCI-H522 lung, 76.6%. Also, the growth was 65.6% with A549/ATCC NSCLC; 54.7% in the experiment on 786-0 renal; 77.8% in the experiment with COLO 205 colon; 93.4% with DU-145 prostate; 59.2% in the experiment on K-562 leukemia; 90.5% with MALME-3M melanoma. In addition, the growth is 81.1% in the experiment on MDA-MB-231 breast; 8.75% (active) in the experiment on RXF 393 renal; 77.4% in the experiment on SF-268 CNS; 63.6% in the experiment with SF-295 CNS; 66.8% with SF-539 CNS; 82.4% with UACC-257 melanoma. For the same compound, in the experiment with M14 melanoma, the growth was 75.6%.
Take `CC12CC[C@@H]3[C@]4(C)COC(c5cn[nH]c5-c5ccc(Br)cc5)O[C@@H]4CC[C@@]3(C)[C@@H]1CC(C1=CCOC1=O)O2` (some centres not stated): the growth is 57.3% with NCI-H23 lung; 59.7% in the experiment on NCI-H226 lung; 66.1% with NCI-H322M lung; 79.5% in the experiment on HOP-62 NSCLC; 35.4% with NCI-H460 lung; 37.4% in the experiment with NCI-H522 lung. The growth with A549/ATCC NSCLC is 35.5%; in the experiment with 786-0 renal, 62.3%; in the experiment with COLO 205 colon, 39%; with DU-145 prostate it was 69.5%; in the experiment on K-562 leukemia it was 19.4%; with MALME-3M melanoma, 70.2%. Moreover, the growth in the experiment with MDA-MB-231 breast is 66%; in the experiment on RXF 393 renal, 37%; in the experiment with SF-268 CNS it was 50.1%; with SF-295 CNS, 48.7%; with SF-539 CNS it was 69.9%; with UACC-257 melanoma, 55.2%. Moreover, in the experiment on M14 melanoma, the growth is 38.8%.
In the case of `COc1ccc(/C=C2\C(=N)N=C(SCc3nc4ccccc4[nH]3)NC2=O)cc1`, the growth with NCI-H23 lung was 100%; in the experiment on NCI-H226 lung it was 98.1%; in the experiment with NCI-H322M lung, 110%; in the experiment on HOP-62 NSCLC, 105%; in the experiment on NCI-H460 lung it was 105%; in the experiment on NCI-H522 lung, 103%. Further, the growth was 112% with A549/ATCC NSCLC; 114% in the experiment on 786-0 renal; 122% in the experiment with COLO 205 colon; 115% with DU-145 prostate; 112% in the experiment on K-562 leukemia; 102% with MALME-3M melanoma. Further, the growth in the experiment with MDA-MB-231 breast was 105%; in the experiment on RXF 393 renal, 122%; in the experiment with SF-268 CNS, 109%; with SF-295 CNS, 103%; in the experiment with SF-539 CNS it was 103%; with UACC-257 melanoma, 108%. Further, in the experiment with M14 melanoma, the growth was 112%.
`CN(C)c1nc(NCCNS(=O)(=O)c2ccc(C3=Nc4c(N)nc(N)nc4NC(c4ccc(F)cc4)C3)cc2)nc(Nc2ccc(F)cc2)n1` (configuration not stated): the growth was 64.5% with NCI-H23 lung; 53% in the experiment with NCI-H226 lung; 63.3% in the experiment on NCI-H322M lung; 72.4% in the experiment with HOP-62 NSCLC; 21.7% in the experiment with NCI-H460 lung; 42.1% in the experiment with NCI-H522 lung. Moreover, the growth with A549/ATCC NSCLC is 66.3%; with 786-0 renal it was 30.2%; in the experiment on COLO 205 colon it was 37.9%; in the experiment with DU-145 prostate it was 54.2%; with K-562 leukemia it was 3.61% (active); with MALME-3M melanoma, 47.1%. In addition, the growth with MDA-MB-231 breast is 20.8%; in the experiment with RXF 393 renal, 16.5%; in the experiment with SF-268 CNS, 31.9%; in the experiment on SF-295 CNS it was 57.3%; with SF-539 CNS, -25.3% (active); with UACC-257 melanoma, 59.3%. Also, the growth in the experiment with M14 melanoma was 28%.
Regarding `C=CC(=O)Nc1ccc(C)c(Oc2ccc(Cl)cc2)c1`, the growth is 55.9% in the experiment with NCI-H23 lung; 41.7% in the experiment on NCI-H226 lung; 48.4% in the experiment with NCI-H322M lung; 63% in the experiment on HOP-62 NSCLC; 20.5% with NCI-H460 lung; 3.62% (active) with NCI-H522 lung. The growth with A549/ATCC NSCLC was 47.2%; in the experiment on 786-0 renal, 55.1%; in the experiment on COLO 205 colon, 55.7%; in the experiment with DU-145 prostate it was 68.6%; in the experiment with K-562 leukemia, 53.2%; with MALME-3M melanoma, 73.8%. The growth in the experiment on MDA-MB-231 breast was 44.1%; in the experiment with RXF 393 renal, 38.5%; in the experiment on SF-268 CNS, 57.1%; in the experiment with SF-295 CNS, 58%; in the experiment on SF-539 CNS it was 30.2%; in the experiment on UACC-257 melanoma it was 66.6%. The growth with M14 melanoma was 72.3%.
In the case of `CC12CC[C@@H]3[C@]4(C)COC(c5cn[nH]c5-c5cccc(Cl)c5)O[C@@H]4CC[C@@]3(C)[C@@H]1CC(C1=CCOC1=O)O2` (some centres not stated), the growth in the experiment on NCI-H23 lung is 43.5%; in the experiment on NCI-H226 lung, 42.9%; with NCI-H322M lung it was 52.1%; with HOP-62 NSCLC, 74.6%; in the experiment on NCI-H460 lung, 33.7%; in the experiment with NCI-H522 lung it was 26.8%. Moreover, the growth in the experiment on A549/ATCC NSCLC is 26.7%; in the experiment with 786-0 renal it was 47.5%; in the experiment with COLO 205 colon it was 18.3%; in the experiment on DU-145 prostate, 56.6%; in the experiment on K-562 leukemia, 25%; with MALME-3M melanoma, 40.5%. Further, the growth in the experiment with MDA-MB-231 breast was 36.4%; in the experiment on RXF 393 renal it was 18.3%; in the experiment with SF-268 CNS it was 45.5%; in the experiment on SF-295 CNS it was 35.4%; in the experiment with SF-539 CNS, 58.2%; with UACC-257 melanoma, 43.3%. Moreover, in the experiment on M14 melanoma, the growth is 25.3%.
As to `CC(=O)c1cccc(NC(=O)CCC(=O)NS(=O)(=O)c2ccc(C)cc2)c1`, the growth in the experiment with NCI-H23 lung was 108%; in the experiment on NCI-H226 lung, 108%; with NCI-H322M lung, 109%; in the experiment on HOP-62 NSCLC it was 98.6%; with NCI-H460 lung it was 120%; in the experiment with NCI-H522 lung, 102%. The growth is 100% in the experiment with A549/ATCC NSCLC; 105% in the experiment on 786-0 renal; 113% in the experiment with COLO 205 colon; 122% in the experiment on DU-145 prostate; 101% with K-562 leukemia; 103% in the experiment on MALME-3M melanoma. Moreover, the growth with MDA-MB-231 breast was 107%; in the experiment with RXF 393 renal it was 132%; in the experiment with SF-268 CNS, 134%; in the experiment on SF-295 CNS, 104%; in the experiment with SF-539 CNS, 105%; in the experiment with UACC-257 melanoma, 103%. For the same compound, the growth in the experiment on M14 melanoma is 102%.
In the case of `COc1c(F)ccc(C(=O)Nc2ccc3nc(NC(=O)C4CCCN(S(=O)(=O)C5CC5)C4)sc3c2)c1F` (configuration not stated), the growth in the experiment with NCI-H23 lung was 31.5%; in the experiment on NCI-H226 lung, 34.8%; with NCI-H322M lung, 65.2%; with HOP-62 NSCLC it was 68.4%; in the experiment with NCI-H460 lung, 48.5%; in the experiment on NCI-H522 lung it was 40.7%. For the same compound, the growth in the experiment with A549/ATCC NSCLC is 54%; in the experiment on 786-0 renal, 31.1%; with COLO 205 colon, 32.4%; in the experiment on DU-145 prostate it was 66.8%; in the experiment with K-562 leukemia, 20.5%; in the experiment with MALME-3M melanoma, 43.5%. The growth was 46.7% in the experiment on MDA-MB-231 breast; -4.35% (active) with RXF 393 renal; 76.2% in the experiment on SF-268 CNS; 18.1% in the experiment with SF-295 CNS; 37.6% with SF-539 CNS; 20.9% in the experiment on UACC-257 melanoma. Further, the growth in the experiment on M14 melanoma was 50.3%.
